Among all 5,500 compounds or so, about 2,000 (36%) were called active. Roughly 18% stayed inconclusive and do not appear here. Rule as the data show it: active = normalized growth mostly below about 0.91 (no sharp cut-off); inconclusive = no clear call, values can overlap the other calls; inactive = mostly above about 0.92. The list shows a part of the results.
Assay: chemical genetic growth profiling, strain panel (AID 1159580);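 also: tested at 20 µM; growth read once vehicle control cultures reached saturation at 30 °C; 1 = growth at the plate median or of vehicle wells; lower values mean less growth of the strain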
Conditions: S. cerevisiae deletion strains, growth OD

Measured: normalized growth

CCCCc1ccc(C(=O)O)nc1
inactive: locus YAL013W, strain DEP1, hits give low values 1.02 | locus YAL040C, strain CLN3, hits give low values 0.992 | locus YCL061C, strain MRC1 (second series), hits give low values 1 | locus YDR363W, strain ESC2, hits give low values 1.02 | locus YER002W, strain NOP16, hits give low values 1.05 | locus YGR078C, strain PAC10, hits give low values 1 | locus YJR075W, strain HOC1, hits give low values 1.07 | locus YNL175C, strain NOP13, hits give low values 0.988 | locus YNL197C, strain WHI3, hits give low values 1.01 | locus YNL224C, strain SQS1, hits give low values 0.979 | locus YNL322C, strain KRE1, hits give low values 1.02 | locus YOR083W, strain WHI5 (second series), hits give low values 1.05 | locus YPL055C, strain LGE1, hits give low values 1.03

From PubChem BioAssay AID1159580 (chemical genetic matrix, 2015)
